Experimental data: PubChem BioAssay (Tox21)
Unmarked numbers belong to inactive results. Inconclusive results are not listed. Where a call stands in place of a potency, no number is given. Calls of active or inactive are those of the source. Unless noted, calls come from the whole dose curve; as a rule, active = well fitted curve in the direction sought with a large enough effect in the repeat runs; inconclusive = weak or mixed curves; inactive = no such curve, though single readings can be large; an effect the other way counts as inactive or inconclusive.

What was measured:
[1] = qHTS assay to identify small molecule agonists of the estrogen receptor alpha (ER-alpha) signaling pathway in the presence of an antagonist - cell viability counter screen (AID 1259386);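 note: series mostly up to about 92 µM; cells exposed to compounds for 22 h at 37 °C before the viability read; nearly all actives have a fitted effect of over 30% in size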
Procedure, shortened: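 Cells are starved of estrogens for 5 days in charcoal-stripped serum, seeded for 24hr and co-treated with ICI-182,780 (10.0nM final) and test compounds. After 22hr at 37C, viability is read as CellTiter-Fluor fluorescence.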

[2] = target: Progesterone receptor (Homo sapiens) (UniProt P06401); assay: qHTS assay to identify small molecule agonists of the progesterone receptor (PR) signaling pathway (AID 1346784; calls by dose curve; note: nearly all actives have a fitted effect of over 30% in size)
Progesterone receptor (Homo sapiens), sequence (P06401 whole entry, looked up): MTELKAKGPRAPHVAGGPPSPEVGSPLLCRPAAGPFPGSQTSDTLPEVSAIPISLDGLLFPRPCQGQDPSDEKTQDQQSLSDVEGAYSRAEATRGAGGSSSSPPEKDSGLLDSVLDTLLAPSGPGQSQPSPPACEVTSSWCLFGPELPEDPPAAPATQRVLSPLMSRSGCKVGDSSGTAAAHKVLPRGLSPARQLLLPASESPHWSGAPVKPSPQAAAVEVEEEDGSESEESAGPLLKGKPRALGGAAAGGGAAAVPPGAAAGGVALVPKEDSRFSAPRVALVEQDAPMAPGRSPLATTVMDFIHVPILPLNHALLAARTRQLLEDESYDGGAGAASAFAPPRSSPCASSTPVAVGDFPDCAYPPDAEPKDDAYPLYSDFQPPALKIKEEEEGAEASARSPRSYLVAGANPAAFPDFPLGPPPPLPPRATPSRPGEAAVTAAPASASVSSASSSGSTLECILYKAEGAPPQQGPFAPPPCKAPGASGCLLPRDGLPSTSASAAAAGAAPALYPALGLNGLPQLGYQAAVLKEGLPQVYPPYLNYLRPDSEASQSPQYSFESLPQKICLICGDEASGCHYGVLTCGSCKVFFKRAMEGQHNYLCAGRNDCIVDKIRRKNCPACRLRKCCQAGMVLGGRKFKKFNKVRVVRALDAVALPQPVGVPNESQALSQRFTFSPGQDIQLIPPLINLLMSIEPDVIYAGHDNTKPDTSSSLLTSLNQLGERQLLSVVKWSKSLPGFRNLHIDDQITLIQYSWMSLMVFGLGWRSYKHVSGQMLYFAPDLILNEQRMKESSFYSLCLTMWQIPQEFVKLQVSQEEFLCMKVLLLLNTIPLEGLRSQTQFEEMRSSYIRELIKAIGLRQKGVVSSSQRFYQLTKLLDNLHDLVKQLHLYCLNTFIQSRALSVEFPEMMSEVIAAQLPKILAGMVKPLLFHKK
Procedure, shortened: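 PR-UAS-bla HEK 293T cells (beta-lactamase reporter under UAS) in 2% charcoal-stripped FBS, dosed with 23 nL compound after 6 hr, incubated 16hr at 37C. LiveBLAzer B/G FRET substrate added, fluorescence read after 2 hours.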

[3] = target: Progesterone receptor (Homo sapiens) (UniProt P06401); assay: qHTS assay to identify small molecule antagonists of the progesterone receptor (PR) signaling pathway (AID 1346795; active = well fitted inhibition curve with a large enough effect in the signal ratio in the repeat runs, not every such curve was filed as active; the % refers to the signal ratio; note: potency is the fitted concentration of half-maximal effect)
Procedure, shortened: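 PR-UAS-bla HEK293T cells with beta-lactamase reporter under UAS control, in 2% charcoal-stripped FBS, treated with compounds plus 1 nM promegestone (R5020, final) for 16 hr at 37C. Read-out: FRET beta-lactamase substrate fluorescence after 2 hr at room temperature.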

[4] = qHTS assay to identify small molecule antagonists of the progesterone receptor (PR) signaling pathway - cell viability counter screen (AID 1346798); note: series mostly up to about 92 µM; nearly all actives have a fitted effect of over 50% in size
Procedure, shortened: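 PR-UAS-bla HEK293T cells, 3,000/well in 2% charcoal-stripped FBS medium, dosed with compounds plus R5020 agonist and incubated 16 h at 37C. Viability then measured in the same wells by CellTiter-Glo luminescence after 30 min at RT.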

[5] = qHTS assay to identify small molecule agonists of the progesterone receptor (PR) signaling pathway - cell viability counter screen (AID 1346799; calls by dose curve; note: nearly all actives have a fitted effect of over 45% in size)
Procedure, shortened: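 Counter screen in the PR-UAS-bla HEK293T wells (2% charcoal-stripped FBS, 16 h compound exposure at 37 C) after the bla read. CellTiter-Glo added, 30 min at room temperature, luminescence read as cell viability.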

[6] = qHTS assay to identify small molecule antagonists of the TGF-beta/Smad signaling pathway - cell viability counter screen (AID 1346824); note: nearly all actives have a fitted effect of over 50% in size
Procedure, shortened: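 SBE-bla HEK 293T cells, incubated overnight, then compound plus 0.25 ng/mL TGF-beta1 (stock added) for 5 hr at 37 C. Viability was read in the same wells by CellTiter-Glo luminescence after 30 min at room temperature.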

[7] = qHTS assay to identify small molecule agonists of the TGF-beta/Smad signaling pathway - cell viability counter screen (AID 1346829); note: top concentration of the series differs between compounds; nearly all actives have a fitted effect of over 45% in size
Procedure, shortened: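 After overnight seating at 37 C and 5% CO2, reporter cells got compounds for 5 hr and FRET substrate for 2 hr; cell viability then came from CellTiter-Glo luminescence.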

[8] = qHTS assay to identify small molecule agonists of the TGF-beta/Smad signaling pathway (AID 1346859; active = well fitted activation curve with a large enough effect in the signal ratio in the repeat runs, not every such curve was filed as active; the % refers to the signal ratio; note: series mostly up to about 77 µM)
Procedure, shortened: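 SBE-bla HEK293T cells plated overnight, then compound exposure for 5 h at 37 C. Beta-lactamase reporter read with LiveBLAzer B/G FRET substrate after 2 h at room temperature, fluorescence at 405 nm excitation, 460/530 nm emission.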

[9] = target: Thyrotropin-releasing hormone receptor (Homo sapiens) (UniProt P34981); assay: qHTS assay to identify small molecule antagonists of the thyrotropin-releasing hormone receptor (TRHR) signaling pathway (AID 1346877; active = well fitted inhibition curve with a large enough effect in the repeat runs, not every such curve was filed as active; note: series mostly up to about 51 µM)
Thyrotropin-releasing hormone receptor (Homo sapiens), sequence (P34981 whole entry, looked up): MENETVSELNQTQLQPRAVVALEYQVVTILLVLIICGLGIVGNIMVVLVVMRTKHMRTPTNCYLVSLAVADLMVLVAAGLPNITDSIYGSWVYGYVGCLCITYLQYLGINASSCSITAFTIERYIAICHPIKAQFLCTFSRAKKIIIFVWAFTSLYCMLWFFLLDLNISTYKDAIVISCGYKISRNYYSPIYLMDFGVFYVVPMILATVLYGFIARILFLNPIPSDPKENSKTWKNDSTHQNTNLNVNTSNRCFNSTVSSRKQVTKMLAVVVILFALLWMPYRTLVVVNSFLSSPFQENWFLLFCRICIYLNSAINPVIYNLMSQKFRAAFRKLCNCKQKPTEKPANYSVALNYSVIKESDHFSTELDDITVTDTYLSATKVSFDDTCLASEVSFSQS
Procedure, shortened: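 Cells (TRHR-HEK293) are plated and kept 18 h at 37 °C/5% CO2. A calcium-sensitive dye is added for 2 h, compound follows for 5 min at room temperature, and TRH is then given at 1 nM final.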

[10] = target: Thyrotropin-releasing hormone receptor (Homo sapiens) (UniProt P34981); assay: qHTS assay to identify small molecule agonists of the thyrotropin-releasing hormone receptor (TRHR) signaling pathway (AID 1346891; calls by dose curve; note: series mostly up to about 58 µM)
Procedure, shortened: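 HEK293 cells expressing TRHR plated 18 h at 37 C/5% CO2, calcium dye-loaded 2 h at 37 C, then compound added (agonist mode); kinetic calcium fluorescence read 3 min at 1 s intervals; 15 concentrations in triplicate.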

O=P(Cl)(Cl)Cl
Potency [1]: inactive
Potency [2]: inactive
Potency [3]: inactive
Potency [4]: inactive
Potency [5]: inactive
Potency [6]: inactive
Potency [7]: inactive
outcome [8]: inactive
Potency [9]: inactive
Potency [10]: inactive

CC1(C)C(C=C(Cl)Cl)C1C(=O)OC(C#N)c1ccc(F)c(Oc2ccccc2)c1 (centres undefined)
Potency [1]: inactive
Potency [2]: inactive
Potency [3]: 13.7 µM (active)
Potency [4]: inactive
Potency [5]: inactive
Potency [6]: inactive
Potency [7]: inactive
outcome [8]: inactive
Potency [9]: inactive
Potency [10]: inactive

Cc1ccc(C)c2ccccc12
Potency [1]: inactive
Potency [2]: inactive
Potency [3]: inactive
Potency [4]: inactive
Potency [5]: inactive
Potency [6]: inactive
Potency [7]: inactive
outcome [8]: inactive
Potency [9]: inactive
Potency [10]: inactive

CC1CN1 (centres undefined)
Potency [1]: inactive
Potency [2]: inactive
Potency [3]: inactive
Potency [4]: inactive
Potency [5]: inactive
Potency [6]: inactive
Potency [7]: inactive
outcome [8]: inactive

Oc1ccc2[nH]cc(CCCCN3CC=C(c4ccccc4)CC3)c2c1
Potency [1]: inactive
Potency [2]: inactive
Potency [3]: inactive
Potency [4]: inactive
Potency [5]: inactive
Potency [6]: inactive
Potency [7]: inactive
outcome [8]: inactive

OCC(Br)CBr (centres undefined)
Potency [1]: inactive
Potency [2]: inactive
Potency [3]: inactive
Potency [4]: inactive
Potency [5]: inactive
Potency [6]: inactive
Potency [7]: inactive
outcome [8]: inactive

C#CC1(O)CCCCC1
Potency [1]: inactive
Potency [2]: inactive
Potency [3]: inactive
Potency [4]: inactive
Potency [5]: inactive
Potency [6]: inactive
Potency [7]: inactive
outcome [8]: inactive
Potency [9]: inactive
Potency [10]: inactive

CC(=O)C(Cl)C(=O)N(C)C (centres undefined)
Potency [1]: inactive
Potency [2]: inactive
Potency [3]: inactive
Potency [4]: inactive
Potency [5]: inactive
Potency [6]: inactive
Potency [7]: inactive
outcome [8]: inactive
Potency [9]: inactive
Potency [10]: inactive

CCOC(=O)Cc1ccccc1
Potency [1]: inactive
Potency [2]: inactive
Potency [3]: inactive
Potency [4]: inactive
Potency [6]: inactive
Potency [7]: inactive
outcome [8]: inactive
Potency [9]: inactive
Potency [10]: inactive

ClC1(Cl)C2(Cl)C3(Cl)C4(Cl)C(Cl)(Cl)C5(Cl)C3(Cl)C1(Cl)C5(Cl)C24Cl (centres undefined)
Potency [1]: inactive
Potency [2]: inactive
Potency [3]: inactive
Potency [4]: inactive
Potency [6]: inactive
Potency [7]: inactive
outcome [8]: inactive
Potency [9]: inactive
Potency [10]: inactive

N#CSCc1ccccc1
Potency [1]: inactive
Potency [2]: inactive
Potency [3]: inactive
Potency [4]: inactive
Potency [6]: inactive
Potency [7]: inactive
outcome [8]: inactive
Potency [9]: inactive
Potency [10]: inactive

O=C(Nc1ccc(F)cc1F)c1cccnc1Oc1cccc(C(F)(F)F)c1
Potency [1]: inactive
Potency [2]: inactive
Potency [3]: inactive
Potency [4]: inactive
Potency [5]: inactive
Potency [6]: inactive
Potency [7]: inactive
outcome [8]: inactive
Potency [9]: inactive
Potency [10]: inactive

O=S(=O)(O)F
Potency [1]: inactive
Potency [2]: inactive
Potency [3]: inactive
Potency [4]: inactive
Potency [5]: inactive
Potency [6]: inactive
Potency [7]: inactive
outcome [8]: inactive
Potency [9]: inactive
Potency [10]: inactive

CC(Cc1ccc2c(c1)OCO2)NO (centres undefined)
Potency [1]: inactive
Potency [2]: inactive
Potency [3]: inactive
Potency [4]: inactive
Potency [6]: inactive
Potency [7]: inactive
outcome [8]: inactive
Potency [9]: inactive
Potency [10]: inactive

CCCC[N+]1(C)CCCC1 (tested in a mixture with another compound)
Potency [1]: inactive
Potency [2]: inactive
Potency [3]: inactive
Potency [4]: inactive
Potency [5]: inactive
Potency [6]: inactive
Potency [7]: inactive
outcome [8]: inactive

O=NN(CCO)CCO
Potency [1]: inactive
Potency [2]: inactive
Potency [3]: inactive
Potency [4]: inactive
Potency [5]: inactive
Potency [6]: inactive
Potency [7]: inactive
outcome [8]: inactive

O=C(O)CCCCCCNC1c2ccccc2CCc2ccccc21
Potency [1]: inactive
Potency [2]: inactive
Potency [3]: inactive
Potency [4]: inactive
Potency [5]: inactive
Potency [6]: inactive
outcome [8]: inactive

CCCN
Potency [1]: inactive
Potency [2]: inactive
Potency [3]: inactive
Potency [4]: inactive
Potency [5]: inactive
Potency [6]: inactive
Potency [7]: inactive
outcome [8]: inactive

CCCCc1ccccc1
Potency [1]: inactive
Potency [2]: inactive
Potency [3]: inactive
Potency [4]: inactive
Potency [5]: inactive
Potency [6]: inactive
Potency [7]: inactive
outcome [8]: inactive

CC(C)(C)c1ccc(OP(=O)(Oc2ccccc2)Oc2ccccc2)cc1
Potency [1]: inactive
Potency [2]: inactive
Potency [3]: 21.8 µM (active)
Potency [4]: inactive
Potency [5]: inactive
Potency [6]: inactive
outcome [8]: inactive
Potency [9]: inactive
Potency [10]: inactive

O=[N+]([O-])c1ccccc1-c1ccccc1
Potency [1]: inactive
Potency [2]: inactive
Potency [3]: inactive
Potency [4]: inactive
Potency [5]: inactive
Potency [6]: inactive
Potency [7]: inactive
outcome [8]: inactive
Potency [9]: inactive
Potency [10]: inactive

CNN
Potency [1]: inactive
Potency [2]: inactive
Potency [3]: inactive
Potency [4]: inactive
Potency [5]: inactive
Potency [6]: inactive
outcome [8]: inactive

Nc1nc(N)nc(Cl)n1
Potency [1]: inactive
Potency [2]: inactive
Potency [3]: inactive
Potency [4]: inactive
Potency [5]: inactive
Potency [6]: inactive
Potency [7]: inactive
outcome [8]: inactive
Potency [9]: inactive
Potency [10]: inactive

CCOP(=O)(OCC)Oc1cc(C)nc(C(C)C)n1
Potency [1]: inactive
Potency [2]: inactive
Potency [3]: inactive
Potency [4]: inactive
Potency [5]: inactive
Potency [7]: inactive
outcome [8]: inactive
Potency [9]: inactive
Potency [10]: inactive

CCC1(CC)C(=O)N=C(O)NC1=O
Potency [1]: inactive
Potency [2]: inactive
Potency [3]: inactive
Potency [4]: inactive
Potency [5]: inactive
Potency [6]: inactive
Potency [7]: inactive
outcome [8]: inactive
Potency [9]: inactive
Potency [10]: inactive
